From PubChem BioAssay AID1508600 (Functional Genomics Laboratory (NCATS/FGL), 2020)
Hit rate of the full screen: of about 53,000 sequences, about 3,700 (7%) were called active. The sample as a whole holds a higher share of actives than the screen did. A number with no mark means an inactive call.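 Rule for the calls: active = gene knockdowns whose robust z-score for IL-1 alpha signal is at least 2 or at most -2, so actives lie on both sides; inactive = the rest.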

assay: Components of the Cytosolic LPS Sensing Pathway: Gene Identification via Genome-wide siRNA Screen; conditions: RAW264.7 macrophages, IL-1a HTRF, actives lie on both sides, screened at 100 nM (by protocol), cells primed 5 h with Pam3CSK4 first
From the text: Non-canonical inflammasome activation by cytosolic LPS is a critical component of the host response to Gram-negative bacterial infection, however we lack a comprehensive understanding of the cellular processes that control this pathway. Here we describe a genome-wide siRNA screen to identify genes regulating the mouse macrophage IL-1 alpha response to cytosolic LPS.
RAW264.7 cells were maintained in complete DMEM media, comprising DMEM with 4.5 g/L glucose, 10% FBS (Gemini Bio-Products, West Sacramento, CA), 2 mM Glutamine (Lonza) and 20 mM HEPES (Lonza), hereafter complete DMEM.
The RNAi screen was conducted in 384-well format using the Ambion Silencer Mouse Genome siRNA Library (#4391425), which consists of three unique, nonoverlapping, nonpooled siRNAs for each of 17,000 gene targets. siRNA reagents ([…]) were stamped into 384-well white flat-bottom microplates (Corning, 3570) using a Velocity11 VPrep liquid handling system (Agilent) integrated into a BioCel robotic platform (Agilent) in columns 1-22, leaving columns 23-24 empty for negative (Ambion, Negative control #1) and positive (mouse Casp4) controls, respectively. The median value of each plate's negative control column was used to normalize sample wells, and the positive control was used to assess transfection efficiency and assay performance.
Lipofectamine RNAiMAX Transfection Reagent ([…]; Invitrogen) was added in […] serum-free, antibiotic-free media to plate wells using a Thermo Scientific Matrix WellMate and Microplate Stacker. Plates were incubated for 45 min at room temperature to allow for the sufficient formation of siRNA-lipid complexes. Cells were seeded at a density of 1x10^4 cells per well in 20 microL media containing 20% (vol/vol) FBS without antibiotics. The final concentration of siRNA in each well was 100 nM. Cells were cultured for 48h at 37 degrees C in 5% CO2 before addition of […] of TLR ligand Pam3CSK4 for 5 hours. The medium was then removed, replaced with […] growth media and cell were transfected with […] of LipidA and TransIT-TKO (Mirus) for 24 hour. At the end of the LipidA treatment, […] of supernatant was transferred to a 384 Greiner Bio-one non-binding low volume plate and […] of IL-1a HTRF reagent (Cisbio, 62MIL1APEH) was added and incubated at room temperature overnight. The plates were read on an EnVision plate reader (PerkinElmer). Cell viability was measured by adding 20ul Cell Titer Glo to the original plate and running a luminescence read on the EnVision. The quantified IL-1a signal for each siRNA gene-targeted well was divided by the median of the negative control wells and multiplied by 100 to achieve a negative control normalized value for each well/siRNA. This normalized value was then used to generate a robust z-score by first taking the log of each value and then by subtracting the median and dividing by the […].

| Sequence | z-score |
| --- | --- |
| GGUUGUGAUCAAUUAUUCATT against Evl | 1.27 |
| GGAAGAAGAAAGUGUUAAATT against Ythdf2 | -0.337 |
| GGUUCACGAGCUAAGCUGUTT against Sec23b | -1.07 |
| GGCCUUAGUAUUCUGCCUCTT against Nuak1 | 0.395 |
| GGUCAACAUUAAAAUACUGTT against Map2k4 | -0.0649 |
| GCACCUGAAGACUAAUGUUTT against Gcnt2 | 0.509 |
| GGCUGUAUGCUCAGACUGATT against Olfr147 | -1.25 |
| GGCAAGAUCCACAAUGAUGTT against Lgals2 | -0.996 |
| GGGUCUUAUCUCGAUGAGGTT against Flt3l | -0.199 |
| GCAAGUAGUUAGCUCAGGGTT against Gabpb1 | -0.752 |
| GCGGGAGAAGCUAAUGAAATT against Ndufs5 | 2.21 (active) |
| CCUGAUUGGGAUCUCAAGATT against Ccdc12 | -0.673 |
| GGAAUCCUCUAAAUGACCUTT against Vmn1r174 | -1.49 |
| GGACCCAGAUGUGACUGAGTT against Svil | 0.242 |
| GCCUAACAAUAGUGGAAUUTT against Ms4a13 | 2.76 (active) |
| GGUCAUACAUUUGUCAUCATT against Bend7 | -0.336 |
| GCCACACUUAAGUCAGACCTT against Tprn | 0.597 |
| GGAAGCCACCUUAACAUUATT against Osgin1 | -0.814 |
| GCUGAUGUGAAUGGCUCACTT against Gmeb2 | -1.02 |
| GCGGUUUCGAACAAUCACGTT against Rab8a | -2.4 (active) |
| GGCAUUUACUACUUCAUAGTT against Nfam1 | 0.738 |
| GCAGUCAUUCAAGGUUCCUTT against Hmces | -0.231 |

| Sequence | z-score |
| --- | --- |
| GGAGGUGUUCAUUGAAGUCTT against Nudcd2 | -0.356 |
| GCAUCGUGUGCAAGAUCCUTT against Atp4b | 2.74 (active) |
| GGCCUGUUGAUUGCAUAUUTT against Sppl2a | -1.01 |
| CCUGGAGAGUGAUACGUUCTT against Serpina1f | -0.228 |
| GGCUGCUUUCUGAUGGUCATT against Marchf3 | 0.595 |
| GAACAACAACAGACAAGUGTT against Cxcl12 | -0.65 |
| GGCUCUCUUUAGAACAGACTT against Rad17 | 0.479 |
| GGGACCUUGAUCAAAACCUTT against Gp5 | -0.215 |
| GUGCAACGUGAGCAAUACGTT against Selenbp2 | -0.417 |
| GGAAAAAUUCGAGGGACUGTT against Rcan2 | 1.12 |
| AUACGAUUUUUGUACUGCUTT against Defa4 | 0.305 |
| CCAUAAACGACGAAAUGAUTT against Usp11 | 0.189 |
| GGACUUAAAAGAGGAGAUCTT against 4933434E20Rik | 3.73 (active) |
| CCAGCUUCAUGCGUUUAAATT against Stx16 | 1.4 |
| CCGCCCGCUCAACACUAAUTT against Zfp36l3 | -2.39 (active) |
| GGGACCAGAUAGAAAUUAUTT against Arhgef25 | 0.414 |
| GCUGUUACUCAGCAGAGAGTT against Bach2 | -1.02 |
| GCACCGUGUGACCAUGAACTT against Akt1 | 3.96 (active) |
| GGUAGUGGAGCUGAAUGUUTT against Kctd8 | 0.113 |
| GGAGCAACUACAAACAUCUTT against Acss2 | 2.35 (active) |
| GGCAUCUUUCAUAAAACCGTT against Atad3aos | -0.622 |
| CCGAAAUUUUGAGUACUGUTT against Vmn1r67 | 0.285 |

| Sequence | z-score |
| --- | --- |
| GGAGAAAUUCUAUGGUAUUTT against 5031434C07Rik | 2.18 (active) |
| GGUUAUCAAACAGGUGUUGTT against Aldh3b1 | 2.22 (active) |
| GGGAAAAAUGGUCAGAUUATT against Colgalt2 | -1.08 |
| CGGACUUACCAAAAGCGCATT against Lss | 3.16 (active) |
| GCAAUUCCUCUUUUAGUCCTT against Spag6l | -1.38 |
| GGCGAUAAGGAACAGAAGUTT against Ppp3r1 | -0.199 |
| GGAGAAGACACAGAGAACCTT against Pkd2l1 | 0.645 |
| GGAAGGCAUUGAAGCUGAATT against Armt1 | 0.447 |
| GGAUGAUGAGAGAAACAAATT against Jak1 | 3.78 (active) |
| GGUUCUGACCACCUACAUATT against Htr3a | -1.62 |
| GGAAAAGCCUACUUCAAAATT against Efcab7 | 0.9 |
| GGCCUUCUAUACUACAGACTT against Hdac1 | -1.23 |
| GGUGGUGAGAUAGAGAAAUTT against C1qc | -0.115 |
| GCCAUCAACAGCAUUUACATT against Glt8d2 | -0.455 |
| GGAGAUAAAUGUGUAGACCTT against Matn3 | 0.915 |
| GGGUUCAAAAGCCCAUAUUTT against Gm6787 | 0.206 |
| CGGAAGGAAGUGCCUAAACTT against Rcc2 | 0.668 |
| GGGAUAGCUGUCUUUCAUUTT against Extl3 | -1.02 |
| CCGACCCAAUUAAUGAUCATT against Tlcd2 | -1.12 |
| CGAACCAUAGCUAGCUCCATT against Klhdc8b | -0.869 |
| GGCAAACGAAACACUAGCATT against Cacna1d | 4.94 (active) |
| GGUCCUUGUACAACCACCCTT against Acd | 0.516 |

| Sequence | z-score |
| --- | --- |
| GGUGUUUGGGUACCAGUCUTT against Cyp8b1 | -1.03 |
| GGAACUGUGUGACUACUUUTT against Necab2 | 0.18 |
| CCAAGUCUUGUAGUGGAGUTT against Vdac3 | -0.269 |
| GGACAAAUCAGUUCUGCGUTT against Car13 | 0.105 |
| GGACUAGCGGACAUGGAUCTT against Ndc80 | 1.02 |
| GCAGGAGUCAAAUUUUCUATT against Nemp1 | -0.795 |
| GCACAACGACCUUUCCAGGTT against Chst12 | -0.561 |
| GGUCCGAUAUCUGAGUCUCTT against Hic1 | 0.471 |
| GCGGCAUUCGUCCAAAUUGTT against Trpt1 | 0.938 |
| GGUAGACUGUGAAAAUGACTT against Ldlr | -0.6 |
| UCUGCUCAACAUCGUCAAUTT against Sstr3 | 0.719 |
| GUCACAAGCUGUCCAACAATT against Ndufa7 | -2.25 (active) |
| GCGGAACAUCUUAGCUUAATT against Perm1 | -0.111 |
| GGGACAUGAGCCAUUCAUCTT against Lcor | 0.749 |
| CCUUUUGAGAGCUCCAGAUTT against Ptrh1 | -0.273 |
| GGCACAUGGAAUCUUUGAGTT against Edc3 | -1.65 |
| GCGAUACCGUGCCAUGUUUTT against Dohh | -1.21 |
| CCCUCUUUACCAGUAUUACTT against Pla2g5 | 0.287 |
| GGAGAACUUAAAGCACAAUTT against Plxnb1 | 0.179 |
| GGACACCAACAUAUUGUUCTT against Slc13a2 | -0.128 |
| GGCAAGAAACAGUCAUAAGTT against Eps8l3 | 0.404 |
| GGUCCGAAAGGCAGCUAUATT against Fcer1g | -2.17 (active) |

| Sequence | z-score |
| --- | --- |
| GGUAAAGCAGUACCUUUCUTT against Mitf | 2.53 (active) |
| GGACCUUUUUAUCCAACGCTT against Mcts2 | 0.46 |
| GGUAUGAUGAUUGUUAGAUTT against Phf20 | 0.141 |
| GCUUUGAGACCUAAUGAUGTT against 1810024B03Rik | -0.469 |
| GGACAUAUAUAGCAAGGAGTT against Polrmt | 1.07 |
| GGUCCACAGAUUCUUCUAATT against Zfa-ps | -0.761 |
| GGAAGAGGAAGAAAAAAAGTT against Iqcf4 | -0.411 |
| GGACUAUCCAGGAAUCGUGTT against Ergic3 | 0.713 |
| GCUCAUUCCAGGUAUCUGATT against Fcna | -1.19 |
| CCCAGCACUUUUUCGCUCUTT against Olfr458 | 0.959 |
| GCACAAGCGAUGGGUUAACTT against Fkbp1a | -0.708 |
| GGAUUUCUUCUUAUGAUGATT against Khnyn | -1.21 |
| CCACAGGUUACAACAUAAATT against Pign | -1.45 |
| GGCUCCUCUCCAAGAAUAUTT against Prr14l | 2.03 (active) |
| GCUCAACAGCAGUGACGAUTT against Nras | -0.701 |
| CGCUUUAUUAGAUGGGCUATT against Dlx5 | -2.27 (active) |
| GGCCUCAAAUACCAUAACATT against Zfp941 | 0.000237 |
| GGUUCUGUAAAUUCAACUATT against Zfp593 | 0.706 |
| GCUGUACGUUUGCACAUUCTT against Rc3h1 | -2.87 (active) |
